# Reference: PubChem BioAssay AID624134 (Broad Institute, 2012)
# Screen size: about 1,600 compounds; about 1,100 (69%) were called active. The set was probably picked from earlier hits. Not all results are given here. Measured potencies and affinities stand elsewhere. Inconclusive results are not listed.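 Rule for the calls: active = signal drop with fitted half-maximal concentration no higher than twice the top valid tested concentration; inconclusive = flat curve with 30 to 70% signal loss, or poor fit; inactive = the rest, including signal rises and flat curves within 30%.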
# Assay: HepG2 cell cytotoxicity, dose response, cytotoxicity control for Shn3 inhibitor project, CellTiter-Glo, cherry-picked (AID 624134)
# Details: HepG2 viability, CellTiter-Glo ATP luminescence, 48 h; series mostly up to 35 µM
row,Compound,outcome
1,CC(C)c1nnc(NC(=O)CCS(=O)(=O)c2nc(-c3cccs3)cc(C(F)(F)F)n2)s1,inactive
2,COc1ccccc1-c1cc(C(F)(F)F)nc(S(=O)(=O)CCCC(=O)Nc2cccnc2Cl)n1,inactive
3,COC(=O)c1ccc(N2CCN(S(=O)(=O)c3ccc(C)cc3)CC2)c([N+](=O)[O-])c1,inactive
4,O=C1CC2(CCN(C(=O)c3ccccc3F)CC2)Oc2ccccc21,inactive
5,O=C(CSc1c2c(nc3ccc(Cl)cc13)CCCC2)NCc1ccco1,inactive
6,CSCCC(NC(=O)c1ccccc1)C(=O)OCC(=O)N(C)CCC#N (configuration not stated),inactive
7,CC[C@@H](C(=O)[C@@H](C)[C@@H](O)[C@H](C)CCc1ccc(C)c(O)c1C(=O)O)[C@H]1O[C@](CC)([C@H]2CC[C@](O)(CC)[C@H](C)O2)C[C@@H]1C,inactive
8,Cc1cc(C)n2nc(SCc3cccc(S(=O)(=O)N(C)C)c3)nc2n1,inactive
9,CC(C)NCC(O)COc1cccc2ccccc12 (configuration not stated),inactive
10,CCn1c(C)nc2cc(-c3nnc(-c4c(-c5ccccc5)noc4C)o3)ccc21,inactive
11,COc1ccc(N(C)C(=O)c2ccc3snnc3c2)cc1,inactive
12,COc1ccc(-c2ccc(Nc3ccc(S(=O)(=O)N4CCCC4)cc3)nn2)cc1OC,inactive
13,COC(=O)Oc1ccc(/C=C/C(=O)OC(C)C)cc1OC(=O)OC,inactive
14,Cc1ccc(C(=O)/C=C/c2ccc(-c3ccc(C)cc3)o2)cc1,inactive
15,CCc1c(C)nc2cc(-c3ccc(OC)c(OC)c3)nn2c1NCC1CC1,inactive
16,C=CS(=O)(=O)c1sc(Cl)c(N2CCOCC2)c1[N+](=O)[O-],inactive
17,COc1ccc(-c2nsc3c(N4CCCCC4C)ncnc23)cc1 (configuration not stated),inactive
18,CC(Cc1cccs1)NC(=O)Nc1ccc(F)cc1 (configuration not stated),inactive
19,COc1ccc(CNC(=O)C(c2ccc(C)cc2)N(Cc2cccs2)C(=O)c2ccc3c(c2)OCCO3)cc1 (configuration not stated),inactive
20,COc1ccc(C(O)c2nc(-c3cccc(F)c3)cs2)cc1 (configuration not stated),inactive
21,O=C(C1=C[C@@H](C2CC2)C[C@@H](OCCCCO)O1)N1CCN(Cc2ccccc2)CC1,inactive
22,NC(=O)c1cc(N2C(=O)C=CC2=O)ccc1Cl,inactive
23,CC(C)C(NC(=O)c1ccc(Cl)cc1Cl)C(=O)N1CCN(S(=O)(=O)c2ccccc2)CC1 (configuration not stated),inactive
24,O=C(Cc1ccccc1)NCCS(=O)c1ccc(Cl)cc1 (configuration not stated),inactive
25,Nc1nnc(SCC(=O)Nc2ccc(N3CCOCC3)cc2)s1,inactive
26,CCCc1ccc(C(=O)NNc2cc(Cl)ccc2Cl)cc1,inactive
27,O=C(c1ccc(S(=O)(=O)c2ccc(F)cc2)c([N+](=O)[O-])c1)N1CCCCCC1,inactive
